# Test results: ChEMBL document CHEMBL3433997, “St. Jude Leishmania screening dataset” (2016)
# Molecular target: Glucose transporter (Leishmania mexicana) (UniProt O61059)
# Test: ST_JUDE_LEISH: Cytotoxicity at 2uM final concentration against transgenic Leishmania Mexicana promastigotes LmGT2 that are glucose transport deficient and complemented with the L. Mexicana glucose transporter 2. Activity is measured by DNA content using SYBR green in vitro
# Assay type: functional
row,Compound,inhibition [%]
1,CCOc1ccc(-c2nonc2NC(=O)c2ccc(OC)cc2)cc1OCC,-0.16
2,CC(C)(C)c1ccc(Cn2c(=N)n(CC(=O)c3ccc(-c4ccccc4)cc3)c3ccccc32)cc1,-0.07
3,COc1cc(CNc2ccc(N3CCCC3)cc2)cc(Cl)c1OC,1.78
4,CCCc1cc(OC)c(CC2c3cc(O)c(C)cc3CCN2C)cc1OC (stereo not given),3.59
5,Cc1ccc(CNC(=O)[C@H](CCCN)Nc2cc(C)nc(Nc3ccccc3)n2)cc1,7.78
6,COc1cccc(NC(=O)[C@H](C)n2c(=O)[nH]c3ccccc3c2=O)c1,7.45
7,C[C@H](Cc1ccc(CCc2ccc(C[C@@H](C)NC[C@H](O)c3cccc(Cl)c3)cc2)cc1)NC[C@H](O)c1cccc(Cl)c1,58.5
8,O=C1OC(c2ccccc2)(c2ccccc2)CN1CC1CCN(Cc2ccc(O)c(Cl)c2)CC1,32.2
9,N#Cc1ccc(-c2ccc(OCC(O)CN3CCCN(Cc4cccc(O)c4Cl)CC3)cc2)cc1 (stereo not given),1.67
10,O=C(Nc1ccc(Br)c(Cl)c1)c1cc([N+](=O)[O-])cc2cn[nH]c12,1.08
11,Cc1ccc(C(=O)Nc2ccc(C)c(OC3CCN(Cc4ccco4)C3)c2)cc1 (stereo not given),7.13
12,COc1ccc(-c2ccc(CNC3Cc4ccccc4C3)cc2)cc1S(=O)(=O)NCCN1CCCC1,-0.28
13,CCOCn1c(-c2ccccc2)cc2c3c(N)nc(N)nc3ccc21,101
14,CCN(C)C(=O)n1ncc2c3c(N)nc(N)nc3ccc21,2.18
15,Cc1nc(C)c(-c2ccc(Oc3cc(Cl)cc(Cl)c3)cc2)c(O)c1Br,-1.58
16,CCCC(C)Nc1nc(C)cc(NCCC(=O)Nc2ccccc2)n1 (stereo not given),2.55
17,CNCCNCc1ccc(-c2ccc(-c3nc4cc(C(F)(F)F)ccc4[nH]3)cc2)cc1,2.46
18,CCOC(=O)CCCCCNC[C@H](O)c1ccccc1,-2.14
19,CC(=O)c1cccc(NC(=O)C2c3ccccc3C(=O)N(CC(C)C)C2c2cccs2)c1 (stereo not given),0.19
20,CC(=O)N(Cc1ccc(CC(C)NCCc2cccc(Cl)c2)cc1)Cc1ccc(CC(C)NCCc2cccc(Cl)c2)cc1 (stereo not given),99.7

row,Compound,inhibition [%]
1,NCc1ccc(CNCc2cccc(-c3cccc(-c4nc5cc(F)ccc5[nH]4)c3)c2)cc1,8.54
2,CCn1c(SCc2ccccc2)nc2c1c(=O)[nH]c(=O)n2C,-1.06
3,Cc1nc(-c2cccc(Nc3nccc(NCC(O)c4ccc(C(F)(F)F)cc4)n3)c2)cs1 (stereo not given),-0.68
4,c1cc(CNCCc2ccncc2)cc(-c2cccc(-c3nc4ccccc4[nH]3)c2)c1,10
5,CC1CN(Cc2ccc(-c3ccc(-c4nc5ccccc5[nH]4)cc3)cc2)CC(C)O1 (stereo not given),4.66
6,CCCCCCCCN1CCCN(C(=O)c2cccc(NC(=O)Nc3ccc4ccccc4c3)c2)CC1,-0.77
7,O=C(Nc1ccc(C(=O)Oc2ccc(-c3ccccc3)cc2)cc1)N[C@@H](Cc1ccc(O)cc1)C(=O)NC1CCN(Cc2ccc(O)cc2)C1 (stereo not given in full),4.33
8,Cc1cc(Nc2ccc(O)cc2)nc2cccc(O)c12,3.84
9,COc1cc(F)c2nccc([C@@H](O)CN3CCC(NCc4ccc5c(n4)NC(=O)CS5)C(F)C3)c2c1 (stereo not given in full),3.18
10,Fc1cccc(Nc2nc(NCc3ccc(OCc4ccccc4)cc3)nc(Nc3cccc(F)c3)n2)c1,8.22
11,CCc1c[nH]c2c(N(c3ccccc3)S(C)(=O)=O)cc(C(=O)N[C@@H](Cc3ccccc3)[C@H](O)CNCc3cccc(C(F)(F)F)c3)cc12,-2.38
12,CCN(CC)CCOc1ccc(C(O)(C#CC(O)(c2ccc(Br)cc2)c2ccc(OCCN(CC)CC)cc2)c2ccc(Br)cc2)cc1 (stereo not given),3.37
13,c1cc2[nH]c(CCc3nc4cc(C5=NC6CCCCC6N5)ccc4[nH]3)nc2cc1C1=NC2CCCCC2N1 (stereo not given),6.48
14,O=c1cc(NCCCNC(CNCCc2ccccc2)c2cc(Br)cc(Br)c2)[nH]c2ccccc12 (stereo not given),2.67
15,Oc1ccc2nc(NCCCc3ccccc3)nc(NCCc3ccccc3)c2c1,-0.15
16,CC(C)(C)C(=O)Nc1ccc(N2CCN(C(c3ccccc3)c3ccccc3)CC2)c(Cl)c1,4.93
17,CC(C)Oc1ccc(N2CCN(CCCCNC(=O)c3ccc(NC(=O)c4ccc(Cl)cc4)cc3)CC2)c(OC(C)C)c1,1.44
18,CC1(C)NC(N)=NC(=N)N1OCCOc1cccc(C(F)(F)F)c1,2.45
19,c1ccc2c(Nc3ccc(OCCOCCOc4ccc(Nc5c6ccccc6nc6ccccc56)cc4)cc3)c3ccccc3nc2c1,4.94
20,Cc1oc(-c2cccc(Oc3ccccc3)c2)nc1CN(Cc1cnn(C)c1)C(C)C,1.83
